Assay results published in article PMC5540273 (PLoS ONE, 2017).

Tested on: NEK1
Conditions: concentration: 1 μM, replicates: in singlicate; n = 1
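Note: KINOMEscan kinase panel screen.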

SMILES	%Inh [%]
CCCCc1nn2ncccc2c1-c1ccnc(Nc2ccc(N3CCN(C)CC3)cc2)n1 [GW684941]	0
Cc1ccc(S(=O)(=O)Nc2ccc(Nc3nccc(Nc4cccc5[nH]ncc45)n3)cc2)cc1 [GSK581271]	0
CN(C)Cc1ccc(-c2ccc3c(Nc4ccc(Oc5ccccn5)cc4)ccnc3c2)o1 [GW567148]	0
Cc1cccc(Nc2nc(N[C@H]3CCNC3)ncc2C(N)=O)c1.Cl [GSK2197149]	50
Cc1ccc(C(=O)N2CC[C@@H](O)C2)cc1-n1c(C)cc(OCc2ccc(F)cc2F)c(Br)c1=O	0
O=C(O)C(F)(F)F.O=C(O)C(F)(F)F.O=c1[nH]ccc2nc(N[C@@H]3CCCNC3)nc(Nc3ccc(S(=O)(=O)N4CCOCC4)cc3)c12 [GSK2177277]	62
Cc1ccc(C)c(NC(=O)NC2CCN(c3ccnc(Nc4ccc(F)cc4)n3)C2)c1 (stereo not shown) [GSK1379720]	0
Cc1cccc(NC(=O)Nc2ccc(Oc3ncnc4ccn(C)c34)cc2)c1	0
COc1ccc(-c2coc3ccc(-c4nnc(SCc5ccc(OC)c(C(F)(F)F)c5)o4)cc23)cc1	0
CC(C)c1nc(-c2cccc(NS(=O)(=O)c3c(F)cccc3F)c2F)c(-c2ccnc(Nc3ccc(N4CCOCC4)nc3)n2)s1 [GSK2008607]	82
O=C(Nc1cccc(-c2nn3ncccc3c2-c2ccnc(Nc3ccccc3)n2)c1)c1c(F)cccc1F [GSK198271]	3
O=c1[nH]cc(-c2ccc(N3CCOCC3)cc2)c2sc(-c3cn[nH]c3)cc12 [GSK2276055]	19
COC(=O)Nc1nc2cc(Oc3ccc(NC(=O)Nc4cc(C(F)(F)F)ccc4F)cn3)ccc2[nH]1.Cl.Cl [GW681170]	0
Cl.Cl.NCC(NCc1ccc(-c2ccnc3[nH]ccc23)s1)c1ccccc1 (stereo not shown) [GSK1321565]	0
CCS(=O)(=O)c1ccc(OC)c(Nc2nccc(-c3c(-c4cccc(NC(=O)c5c(F)cccc5F)c4)nn4ncccc34)n2)c1 [GSK326180]	0
COc1cccc(-c2ccc3c(NC(=O)C4CC4)n[nH]c3n2)c1 [SB-710903]	0
CSc1cccc2c(-c3ccncn3)c(-c3ccc(F)cc3)nn12 [GW514786]	0
COc1cc2c(cc1OCCN1CCNCC1)ncc1c3ccc(C#N)cc3[nH]c21	0
Cn1cc(-c2ccc3c(c2)CCN3C(=O)Cc2cccc(F)c2)c2c(N)ncnc21 [GSK2603358]	31

SMILES	%Inh [%]
C[C@@H](Oc1cc(-n2cnc3cc(-c4ccnc(NCCS(C)(=O)=O)c4)ccc32)sc1C(N)=O)c1ccccc1Cl [GSK907232]	72
COc1cccc(C(=O)Nc2cccc(Oc3ccc4nc(NC(=O)C5CC5)cn4n3)c2)c1	16
Cl.c1ccc(-c2ccc3c(Nc4ccc5[nH]ncc5c4)ccnc3c2)nc1 [GW440137]	0
Cn1cc(-c2[nH]c3cc(NC(=O)[C@H](N)C4CCCCC4)cc4c3c2C=NNC4=O)cn1	70
CCn1c(-c2nonc2N)nc2c(C#CC(C)(C)O)ncc(OCCCCN)c21.O=C(O)C(F)(F)F.O=C(O)C(F)(F)F [GSK507274]	0
CN(C)S(=O)(=O)c1cc(-c2ccc3nccc(-c4cccc(S(N)(=O)=O)c4)c3c2)cnc1N [GSK1669921]	0
CCn1c(-c2nonc2N)nc2c(C#CC(C)(C)O)nc(OC[C@H](N)c3ccccc3)cc21 [GSK943949]	0
Cl.c1ccc(-c2ccc3c(Nc4ccc5[nH]ccc5c4)ccnc3c2)nc1 [GW440138]	0
Nc1n[nH]c2cnc(-c3ccccc3)cc12 [SB-642124]	0
O=C(Nc1n[nH]c2cc(-c3ccoc3)ccc12)C1CC1 [SB-738481]	0
FC(F)(F)c1ccc(/C=C/c2cncnc2Nc2ccc3[nH]c(Cc4ccccc4)nc3c2)cc1 [GW709199]	0
CC(C)(C)c1ccc2nccc(Nc3cccc(O)c3)c2c1 [GW856795]	0
COc1cc(Nc2nccc(-c3c(-c4cccc(NC(=O)c5c(F)cccc5F)c4)nn4ccccc34)n2)cc(OC)c1OC [GSK323521]	8
Clc1ccc(-c2nn3ncccc3c2-c2ccnc(Nc3ccc4c(c3)OCCO4)n2)cc1 [GW829116]	0
Cl.Cl.NCC(C(=O)Nc1cc(Br)c(-c2ccnc3[nH]ccc23)s1)c1ccccc1 (stereo not shown) [GSK1269851]	0
Fc1ccc(-c2ncn(C3CCNCC3)c2-c2ccnc(Oc3ccc(-c4ccccc4)cc3)n2)cc1 [SB-245391]	36
COc1cccc(C2=C(Nc3ccc(Cl)c(C(=O)O)c3)C(=O)NC2=O)c1 [SB-390769]	0
O=C(Nc1ccccc1F)NC1CCN(c2ccnc(Nc3ccc(F)cc3)n2)CC1 [GSK1379800]	0
